# According to PubChem BioAssay AID463173 (ICCB-Longwood Screening Facility, Harvard Medical School, 2010):
# The whole screen tested about 52,000 compounds, of which about 4,300 (8.3%) were called active. No stated cut-off is given here; in the data, active means survival mostly below about 52% (no sharp cut-off); inactive means mostly above about 56%. The full list was thinned out, with actives kept by preference.
# Tested on: DeltatarO mutant
# Assay: S. aureus survival, RN4220 and DeltatarO strains – OD600, teichoic acid synthesis inhibitors, primary screen (AID 463173)
# Conditions: S. aureus RN4220 wild type/DeltatarO growth, OD600, 18 h, hits give low values, screened at 18.75 µg/mL (by protocol)
row,SMILES,survival
1,O=C1c2[nH]nc(-c3ccccc3O)c2C(c2cccc(Br)c2)N1Cc1ccncc1 (stereo not given),85% (inactive)
2,O=C1c2[nH]nc(-c3ccccc3O)c2C(c2cccc(O)c2)N1Cc1ccncc1 (stereo not given),103% (inactive)
3,Cc1ccccc1CN1C(=O)c2ccccc2Sc2ccc(C(=O)NCc3cccs3)cc21,93% (inactive)
4,CCOc1ccc(CCNC(=O)CCn2c(=O)c3cccn3c3ccc(F)cc32)cc1OCC,42% (active)
5,CC1CCN(c2nc3ccc(C(=O)NCc4ccc(Cl)cc4)cc3s2)CC1,128% (inactive)
6,COc1ccc(NC(=O)CCn2c(=O)c3cccn3c3cccnc32)c(OC)c1,103% (inactive)
7,CCCCOc1ccc(C(=O)Nc2onc3c2CCCC3)cc1,49% (active)
8,Cc1oc2c(cc(NS(=O)(=O)c3ccc(C(C)C)cc3)c3ccccc32)c1C(=O)OCc1ccccc1,81% (inactive)
9,CCOC(=O)c1cnc(NCc2ccc(OC)cc2OC)c2ccccc12,86% (inactive)
10,CCCn1c2ccccc2c2cnn(CC(=O)NCCc3ccc(OCC)cc3)c(=O)c21,-5% (active)
11,COc1ccc(N2CCN(C(=O)c3c(C)nn(-c4ccc(F)cc4)c3-n3cccc3)CC2)cc1,69% (inactive)
12,CCOC(=O)c1ccc(NC(=O)CC2C(=O)N(c3cccc(C)c3)C(=O)N2CCOC)cc1 (stereo not given),74% (inactive)
13,CC(=O)c1cccc(Nc2ncnc3c2cnn3C)c1,67% (inactive)
14,COc1ccc(C(=O)Nc2ccc3nc(SCc4ccc(C)cc4)sc3c2)cc1,88% (inactive)
15,CCOc1ccc(N2CC(c3nc4ccccc4n3Cc3ccccc3F)CC2=O)cc1 (stereo not given),103% (inactive)
16,COc1ccc(CNC(=O)C2CCC(CNS(=O)(=O)c3ccc4c(c3)CCCC(=O)N4)CC2)cc1 (stereo not given),87% (inactive)
17,CCOc1ccc(-n2c(=O)c3c(C)c(C)sc3n(CC(=O)N(CC)Cc3ccccc3)c2=O)cc1,45% (active)
18,COc1cc(OC)cc(C(=O)Nc2cc3c(cc2N2CCCCC2)n(C)c(=O)n3C)c1,83% (inactive)
19,Cc1ccccc1-c1nnc(SCC(=O)N2CCCc3ccccc32)o1,9% (active)
20,Cc1ccc(CCNC(=O)c2cn(C)c3ccc(S(=O)(=O)N4CCC(C)CC4)cc3c2=O)cc1,72% (inactive)

row,SMILES,survival
1,CCOC(=O)c1c(C)sc(-c2c(-c3cc(C)ccc3C)[nH]c3c2c(=O)n(C)c(=O)n3C)c1O,105% (inactive)
2,CCOC(=O)c1cc2c(=O)n3ccccc3nc2n(Cc2ccco2)c1=NC(=O)c1ccc(OC)cc1,34% (active)
3,COc1ccc(OCC(=O)NCc2ccc3c(c2)CCN3C(=O)c2cccc(C)c2)cc1,82% (inactive)
4,Cc1ccc(-c2nnn(CC(=O)NC(C)C)n2)cc1,83% (inactive)
5,c1ccc(C2SCCN2c2ccccc2)cc1 (stereo not given),97% (inactive)
6,Cc1cccc(NC(=O)CS(=O)(=O)c2nc(-c3ccccc3)cn2-c2cccc(Cl)c2)c1C,63% (inactive)
7,CCOC(=O)c1ccc(CN(Cc2ccc(Br)cc2)S(=O)(=O)c2cccc(Cl)c2C)cc1,84% (inactive)
8,O=C(CSc1oc(-c2ccco2)nc1S(=O)(=O)c1ccc(Cl)cc1)c1ccccc1,125% (inactive)
9,CCSc1nc(-c2ccccc2OC)nc2c1Cc1c(CO)cnc(C)c1O2,80% (inactive)
10,COc1ccc(Cn2c(=O)[nH]c3cc(C(=O)N4CCN(c5cc(C)ccc5C)CC4)ccc3c2=O)cc1,73% (inactive)
11,CCOc1ccccc1NC(=O)C(=O)c1cc(C)n(-c2ccc(F)cc2)c1C,114% (inactive)
12,COc1cccc(C(=O)NC(=NCCc2c[nH]c3ccc(OC)cc23)Nc2nc(C)cc(C)n2)c1,55% (inactive)
13,COc1cccc(-c2cc(C(F)(F)F)nc(NCc3ccc(F)cc3)n2)c1,4% (active)
14,CCOC(=O)N1c2ccccc2Sc2ccccc21,98% (inactive)
15,CC(=O)c1sc2c(c1C)c(=O)n(-c1ccc(Cl)cc1)c(=O)n2Cc1cc(=O)n2cc(Cl)ccc2n1,58% (inactive)
16,O=C(c1cnc(N2CCCCC2)c2ccccc12)N1CCN(c2ccccc2F)CC1,75% (inactive)
17,COc1ccc(CNC(=O)CN(c2ccc(C)cc2)S(=O)(=O)c2c(C)n[nH]c2C)cc1,85% (inactive)
18,CCCCNc1nc2c(c(=O)n(Cc3ccc(Cl)c(Cl)c3)c(=O)n2C)n1C,-10% (active)
19,NC(=O)C1CCN(C(=O)Cn2c(-c3cccs3)cc3ccccc32)CC1,73% (inactive)
20,COc1ccc2cc3cc(C(=O)NCc4ccc(C)cc4)oc3nc2c1,83% (inactive)

row,SMILES,survival
1,CC1(C)Oc2ccc(C(=O)N/N=C/c3cccs3)cc2NC1=O,58% (inactive)
2,Cc1sc(NC(=O)COc2ccc(C(C)(C)C)cc2)c(C(=O)OC(C)C)c1C,10% (active)
3,Cc1cc2nn(-c3ccccc3)nc2cc1NC(=O)c1cccc2c(Cl)cccc12,43% (active)
4,COC(=O)CN1C(=O)CSc2ccc(S(=O)(=O)Nc3cccc(C)c3C)cc21,63% (inactive)
5,CCCN1CCc2nc(N3CCN(c4ncccn4)CC3)ncc2C1,75% (inactive)
6,O=S(=O)(c1ccc(Br)cc1)c1nc(-c2ccco2)oc1SCc1ccccc1Cl,149% (inactive)
7,CCOc1ccc(NC(=O)CCS(=O)(=O)c2cccc3nonc23)cc1,78% (inactive)
8,CCCCN(CC)CCCNC(=O)c1cc2c(=O)[nH]c3ccccc3c2s1,151% (inactive)
9,CCOc1ccc(NC(=O)CSc2nc3ccsc3c(=O)n2CC)cc1,89% (inactive)
10,Cc1cc(NC(=O)c2cccn2-c2nnc(N3CCCCC3)s2)ccc1Br,117% (inactive)
11,CCOc1ccc(CCNC(=O)CCCc2nnc3n(C)c(=O)c4sccc4n23)cc1OCC,93% (inactive)
12,COc1ccc(-c2nc(S(=O)(=O)c3ccc(C)cc3)c(NCc3ccccc3)o2)cc1,67% (inactive)
13,CC(=O)Nc1ccc(NC(=O)CC(C)n2ccc(C)n2)cc1 (stereo not given),52% (active)
14,O=C1C(=Cc2ccc3c(c2)OCO3)C(=O)c2ccccc21,64% (inactive)
15,CCOC(=O)c1ccc(CN(Cc2ccc(Cl)cc2Cl)S(=O)(=O)c2cccc(Cl)c2)cc1,80% (inactive)
16,COc1ccccc1N(CC(=O)N1CCC(C)CC1)S(=O)(=O)c1ccc(C)cc1,134% (inactive)
17,Cc1cccc(NC(=O)C(NS(=O)(=O)c2cccc3nsnc23)c2ccccc2)c1C (stereo not given),95% (inactive)
18,Cc1ccc(-n2nc(CO)c(C(=O)NCCc3ccccc3)n2)cc1C,111% (inactive)
19,Cc1ccc(NC(=O)Cn2c(=O)n(CCCCCC(=O)NCc3ccc(F)cc3)c(=O)c3sccc32)c(C)c1,66% (inactive)
20,Cc1ccc(CS(=O)(=O)c2ncc(Cl)c(C(=O)Nc3nc4ccc(C)cc4s3)n2)cc1,6% (active)
